# Measured values taken from publication PMC4336329 (PLoS ONE, 2015).
# In all, about 310,000 compounds went through this assay and about 14,000 (4.5%) showed an effect of 50% or more. The effect is printed as a negative number. The list comes from a sample in which strong results are over-represented; it also holds similar structures and randomly drawn compounds.
# Target: human ether-à-go-go-related gene (hERG) potassium channel (human, UniProt Q12809)
# Assay: primary screen, population patch clamp on CHO cells stably expressing hERG; higher = less effect of the substance
# 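Further: peak tail current of the secondary pulse compared with the same well before compound.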
# Chain of human ether-à-go-go-related gene (hERG) potassium channel (Q12809 whole entry, looked up): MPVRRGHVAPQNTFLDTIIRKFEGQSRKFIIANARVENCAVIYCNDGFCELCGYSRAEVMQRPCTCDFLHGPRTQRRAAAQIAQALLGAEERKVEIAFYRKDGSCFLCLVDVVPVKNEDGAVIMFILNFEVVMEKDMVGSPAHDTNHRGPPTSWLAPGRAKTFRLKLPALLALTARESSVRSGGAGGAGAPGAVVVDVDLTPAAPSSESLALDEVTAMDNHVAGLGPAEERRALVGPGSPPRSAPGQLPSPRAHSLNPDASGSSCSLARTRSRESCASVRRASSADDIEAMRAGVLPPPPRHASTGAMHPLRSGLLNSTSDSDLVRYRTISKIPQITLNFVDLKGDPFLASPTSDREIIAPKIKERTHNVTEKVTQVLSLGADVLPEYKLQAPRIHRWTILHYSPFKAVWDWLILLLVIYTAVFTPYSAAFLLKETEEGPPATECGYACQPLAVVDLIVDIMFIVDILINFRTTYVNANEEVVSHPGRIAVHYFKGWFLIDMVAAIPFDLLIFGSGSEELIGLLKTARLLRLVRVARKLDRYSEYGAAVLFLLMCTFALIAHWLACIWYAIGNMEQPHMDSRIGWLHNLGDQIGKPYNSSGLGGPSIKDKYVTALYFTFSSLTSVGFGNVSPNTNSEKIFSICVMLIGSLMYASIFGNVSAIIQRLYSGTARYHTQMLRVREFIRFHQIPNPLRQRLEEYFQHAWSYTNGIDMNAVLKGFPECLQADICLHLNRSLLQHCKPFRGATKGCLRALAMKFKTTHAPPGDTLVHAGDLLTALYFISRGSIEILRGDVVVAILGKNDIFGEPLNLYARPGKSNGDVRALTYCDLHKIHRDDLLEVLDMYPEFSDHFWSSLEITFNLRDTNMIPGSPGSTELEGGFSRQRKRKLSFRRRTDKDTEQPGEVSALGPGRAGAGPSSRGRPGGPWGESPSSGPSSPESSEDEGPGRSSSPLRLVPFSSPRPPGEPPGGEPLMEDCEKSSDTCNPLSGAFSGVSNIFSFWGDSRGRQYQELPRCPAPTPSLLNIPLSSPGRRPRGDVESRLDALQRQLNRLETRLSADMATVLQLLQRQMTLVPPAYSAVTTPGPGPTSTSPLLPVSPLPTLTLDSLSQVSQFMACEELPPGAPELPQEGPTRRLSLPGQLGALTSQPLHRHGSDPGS
row,Compound,"hERG current change (%, negative = inhibition) at 10uM [%]"
1,CCn1c(SCc2ccc(C(=O)Nc3nccs3)cc2)nnc1-c1ccc(NC(C)=O)cc1,1.21
2,COc1ccc2nc(NC(=O)CSc3nnc4n3C(C)(C)Cc3ccccc3-4)sc2c1,0.248
3,Cc1ccccc1C(=O)NCCNC(=O)c1ccccn1,6.75
4,Cc1ccc(C(=O)OCC(=O)Nc2cc(C(C)(C)C)nn2-c2ccccc2)c(O)c1,-8.07
5,COc1cc(OC)cc(C(=O)Nc2ncn[nH]2)c1,7.31
6,COc1cc(/C=N/NC(=O)NC23CC4CC(CC(C4)C2)C3)ccc1OCC(N)=O,-57
7,COCCN(C(=S)Nc1ccc(OC)c(Cl)c1)C1CCN(C(C)C)CC1,-35.9
8,CSc1cccc(NC(=S)NCCCN2CCN(c3ccc(F)cc3)CC2)c1,-66.7
9,Cc1ccc(C(=O)N/C(=C\c2ccc([N+](=O)[O-])cc2)C(=O)NCCc2ccccc2)cc1,-33.8
10,C=CCOc1ccc2ccccc2c1CNn1cn[nH]c1=S,-8.17
11,CC(C)c1ccc(S(=O)(=O)N2CCN(C(=O)n3ccnc3)CC2)cc1,-35.8
12,Nn1c(SCc2ccc([N+](=O)[O-])cc2)nc2ccccc2c1=O,17.8
13,O=C(Nc1ccccc1N1CCCC1)c1ccc(F)c(S(=O)(=O)N2CCOCC2)c1,-22.5
14,COc1ccc(C(=O)N=c2sc3c(C)ccc(OC)c3n2C)cc1,6.32
15,O=C(CN1C(=O)COc2ccccc21)NCCN1CCC(Cc2ccccc2)CC1,-56.6
16,Br.O=C(CSc1nc2ccccc2c(=O)n1-c1ccccc1)c1cccc([N+](=O)[O-])c1,-7.38
17,CC(C)S(=O)(=O)c1cnc(N2CCOCC2)nc1N,11.4
18,Cc1ccc(NC(=S)N(CCN2CCOCC2)Cc2ccccc2F)cc1Cl,-12.3
19,CN(Cc1ccccc1)S(=O)(=O)c1ccc(OCC(=O)NCc2cccnc2)cc1,0.509
20,CN(C)S(=O)(=O)N1CCN(c2ccc(Cl)cc2)CC1,-14.4
21,O=C(OCC(=O)N1CCCCCC1)c1ccc([N+](=O)[O-])cc1Cl,8.47
22,CCN(CC)CCCNC(=O)Cn1cnc2sc(C)c(S(=O)(=O)N3CCC(C)CC3)c2c1=O,11.1
23,O=C(Nc1ccc(Cl)cc1)Nc1cccnc1,-50.7
